The record followed here is the OligoGym collection.
Further: reference of the scale not given here.

This experiment has as its target ACYP2. The experiment can be described thus: pooled miR-30 sensor sort-seq; sequence = guide strand. The settings on record: shRNA.
In turn, TTTTCATTAGAAAAGTTTGTGC yielded a sensor-assay potency score (higher = more potent) of -0.116. With TATTTTCCTAGCTTCATCTTCT, the sensor-assay potency score (higher = more potent) was determined as 1.16. TATTCTAGTATACATAGTCTTA showed a sensor-assay potency score (higher = more potent) of -0.674.

TTGAGTAAAATTATTTCAGTGT showed a sensor-assay potency score (higher = more potent) of 0.361.

As to TAGTCTTAAGAACATACAGTAT, the sensor-assay potency score (higher = more potent) is -1.07. On to TAGTAGCACGTACAGTCGCTTA, for which the sensor-assay potency score (higher = more potent) was -1.19.

Sequence TTAGTAGCACGTACAGTCGCTT displayed a sensor-assay potency score (higher = more potent) of -0.537. With ATCTTCTGTATACATTCTGAAG the figure was -1.49; with TTCATCTTCTGTATACATTCTG, 0.635. Consider TTGCTTGTTGAAAACATAGTTG, for which the sensor-assay potency score (higher = more potent) was -0.594.

Sequence TTTGCTGGTATTCTTCACCCAG returned a sensor-assay potency score (higher = more potent) of -0.785. TTTAGTAGCACGTACAGTCGCT came in with a sensor-assay potency score (higher = more potent) of 0.0895.

TCATTAGAAAAGTTTGTGCGGT showed a sensor-assay potency score (higher = more potent) of -0.214.

TGGAATTGACTTTGTCTTCTGG came in with a sensor-assay potency score (higher = more potent) of -0.0277. As for TACTCTGCTACTATTATTCTAG, the sensor-assay potency score (higher = more potent) is -0.38. For TATTCAAGCTTAGAGATGGTTT, the sensor-assay potency score (higher = more potent) was -0.574. TCTGTATACATTCTGAAGCAAA came in with a sensor-assay potency score (higher = more potent) of -1.22.

Sequence TTTTCCTAGCTTCATCTTCTGT came in with a sensor-assay potency score (higher = more potent) of -0.817.

The sequence TTTCCTAGCTTCATCTTCTGTA registered a sensor-assay potency score (higher = more potent) of 0.952. The sequence TTCTAGTATACATAGTCTTAAG came in with a sensor-assay potency score (higher = more potent) of -1.46.

Turning to TTGACTTTGTCTTCTGGCCCCT, the sensor-assay potency score (higher = more potent) is 0.0313. The sequence TTCATTAGAAAAGTTTGTGCGG registered a sensor-assay potency score (higher = more potent) of 0.328. Turning to TTGCTGGTATTCTTCACCCAGC, the sensor-assay potency score (higher = more potent) is -1.24. TTCCTAGCTTCATCTTCTGTAT came in with a sensor-assay potency score (higher = more potent) of -0.685.
